{
  "source": "PubChem BioAssay (EPA / NIEHS)",
  "note": "The source made the active and inactive calls. How the source made its calls: active means hit-call score of the fitted dose curve at least 0.9, where 1 is the maximum; inactive means score below 0.9.",
  "data": [
    {"read-out": "Interleukin-8 (IL8), CXCL8 (gene 3576)", "experiment": "BSK_CASM3C_IL8: BioMAP Diversity Plus: CASM3C Assay for Interleukin-8 (IL8) Biomarker Activity (AID 2283042);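 further: IL-8 protein level quantified by ELISA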", "details": "primary human coronary artery smooth muscle cells; actives raise or lower the signal", "values": [
      {"molecule": "CC(C)(C)OOC(C)(C)CCC(C)(C)OOC(C)(C)C", "outcome": "inactive"},
      {"molecule": "c1ccc2c(c1)oc1ccccc12", "outcome": "inactive"},
      {"molecule": "Nc1ccc([N+](=O)[O-])cc1", "outcome": "inactive"},
      {"molecule": "Nc1ccc(Oc2ccc(N)cc2)cc1", "outcome": "inactive"},
      {"molecule": "COC(=O)c1ccccc1N", "outcome": "inactive"},
      {"molecule": "c1ccc2c(c1)-c1cccc3cccc-2c13", "outcome": "inactive"},
      {"molecule": "O=C(O)C1C2CCC(O2)C1C(=O)O", "note": "(stereo not drawn)", "outcome": "inactive"},
      {"molecule": "O=P(OCCCl)(OCCCl)OCCCl", "outcome": "inactive"},
      {"molecule": "CC(C)(OOC(C)(C)c1ccccc1)c1ccccc1", "outcome": "inactive"},
      {"molecule": "CC(C)N(Cc1ccccc1)C(=O)C(C)(C)C", "outcome": "inactive"},
      {"molecule": "CS(=O)(=O)NC(=O)c1cc(Oc2ccc(C(F)(F)F)cc2Cl)ccc1[N+](=O)[O-]", "outcome": "inactive"},
      {"molecule": "[O-][Cl+]O", "outcome": "inactive"},
      {"molecule": "CCN(CC)CCO", "outcome": "inactive"},
      {"molecule": "O=C(Oc1ccc(Br)cc1)N1CCN2CCC1CC2", "outcome": "inactive"},
      {"molecule": "O=[N+]([O-])C(Br)(CO)CO", "AC50": "34.3 µM (active)"},
      {"molecule": "c1ccc(C2CO2)cc1", "note": "(stereo not drawn)", "outcome": "inactive"},
      {"molecule": "c1ccc(N=Nc2ccccc2)cc1", "outcome": "inactive"},
      {"molecule": "Oc1ccc2ccc3cccc4ccc1c2c34", "outcome": "inactive"},
      {"molecule": "CCC[CH2][Sn]([Cl])([CH2]CCC)[CH2]CCC", "AC50": "1.01 µM (active)"},
      {"molecule": "COP(=S)(OC)SCN1C(=O)c2ccccc2C1=O", "outcome": "inactive"},
      {"molecule": "[Cl-].[Cl-].[Hg+2]", "AC50": "35.5 µM (active)"},
      {"molecule": "CCN(CC)N=O", "outcome": "inactive"},
      {"molecule": "Nc1ccc(N=Nc2ccccc2)cc1", "outcome": "inactive"},
      {"molecule": "CCOC(=O)[C@]1(c2ccccc2)Oc2ccccc2[C@@H]1N", "outcome": "inactive"},
      {"molecule": "c1ccc(NNc2ccccc2)cc1", "outcome": "inactive"},
      {"molecule": "CCCCCOC(=O)c1ccccc1C(=O)OCCCCC", "outcome": "inactive"},
      {"molecule": "CCCCCCCCOC(=O)c1ccc(C(=O)OCCCCCCCC)c(C(=O)OCCCCCCCC)c1", "outcome": "inactive"},
      {"molecule": "O=[N+]([O-])c1ccc(Oc2ccc(Cl)cc2Cl)cc1", "outcome": "inactive"}
    ]},
    {"read-out": "Human Leukocyte Antigen - DR isotype (HLADR), HLA-DRA (gene 3122)", "experiment": "BSK_CASM3C_HLADR: BioMAP Diversity Plus: CASM3C Assay for Human Leukocyte Antigen - DR isotype (HLADR) Biomarker Activity (AID 2283043);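 further: cell-surface HLA-DR protein level quantified by ELISA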", "details": "primary human coronary artery smooth muscle cells; actives raise or lower the signal", "values": [
      {"molecule": "CC(C)(C)OOC(C)(C)CCC(C)(C)OOC(C)(C)C", "outcome": "inactive"},
      {"molecule": "c1ccc2c(c1)oc1ccccc12", "outcome": "inactive"},
      {"molecule": "Nc1ccc([N+](=O)[O-])cc1", "outcome": "inactive"},
      {"molecule": "Nc1ccc(Oc2ccc(N)cc2)cc1", "outcome": "inactive"},
      {"molecule": "COC(=O)c1ccccc1N", "outcome": "inactive"},
      {"molecule": "c1ccc2c(c1)-c1cccc3cccc-2c13", "outcome": "inactive"},
      {"molecule": "O=C(O)C1C2CCC(O2)C1C(=O)O", "note": "(stereo not drawn)", "AC50": "4.92 µM (active)"},
      {"molecule": "O=P(OCCCl)(OCCCl)OCCCl", "outcome": "inactive"},
      {"molecule": "CC(C)(OOC(C)(C)c1ccccc1)c1ccccc1", "AC50": "28.8 µM (active)"},
      {"molecule": "CC(C)N(Cc1ccccc1)C(=O)C(C)(C)C", "outcome": "inactive"},
      {"molecule": "CS(=O)(=O)NC(=O)c1cc(Oc2ccc(C(F)(F)F)cc2Cl)ccc1[N+](=O)[O-]", "AC50": "20 µM (active)"},
      {"molecule": "[O-][Cl+]O", "outcome": "inactive"},
      {"molecule": "CCN(CC)CCO", "outcome": "inactive"},
      {"molecule": "O=C(Oc1ccc(Br)cc1)N1CCN2CCC1CC2", "outcome": "inactive"},
      {"molecule": "O=[N+]([O-])C(Br)(CO)CO", "AC50": "29.5 µM (active)"},
      {"molecule": "c1ccc(C2CO2)cc1", "note": "(stereo not drawn)", "outcome": "inactive"},
      {"molecule": "c1ccc(N=Nc2ccccc2)cc1", "outcome": "inactive"},
      {"molecule": "Oc1ccc2ccc3cccc4ccc1c2c34", "AC50": "13.7 µM (active)"},
      {"molecule": "CCC[CH2][Sn]([Cl])([CH2]CCC)[CH2]CCC", "AC50": "0.353 µM (active)"},
      {"molecule": "COP(=S)(OC)SCN1C(=O)c2ccccc2C1=O", "outcome": "inactive"},
      {"molecule": "[Cl-].[Cl-].[Hg+2]", "AC50": "25.4 µM (active)"},
      {"molecule": "CCN(CC)N=O", "outcome": "inactive"},
      {"molecule": "Nc1ccc(N=Nc2ccccc2)cc1", "AC50": "16.8 µM (active)"},
      {"molecule": "CCOC(=O)[C@]1(c2ccccc2)Oc2ccccc2[C@@H]1N", "AC50": "31 µM (active)"},
      {"molecule": "c1ccc(NNc2ccccc2)cc1", "outcome": "inactive"},
      {"molecule": "CCCCCOC(=O)c1ccccc1C(=O)OCCCCC", "outcome": "inactive"},
      {"molecule": "CCCCCCCCOC(=O)c1ccc(C(=O)OCCCCCCCC)c(C(=O)OCCCCCCCC)c1", "outcome": "inactive"},
      {"molecule": "O=[N+]([O-])c1ccc(Oc2ccc(Cl)cc2Cl)cc1", "outcome": "inactive"}
    ]},
    {"read-out": "Macrophage colony-stimulating factor (MCSF), CSF1 (gene 1435)", "experiment": "BSK_CASM3C_MCSF: BioMAP Diversity Plus: CASM3C Assay for Macrophage colony-stimulating factor (MCSF) Biomarker Activity (AID 2283044);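 further: M-CSF protein amount quantified by ELISA after 24 h exposure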", "details": "primary human coronary artery smooth muscle cells; actives raise or lower the signal", "values": [
      {"molecule": "CC(C)(C)OOC(C)(C)CCC(C)(C)OOC(C)(C)C", "outcome": "inactive"},
      {"molecule": "c1ccc2c(c1)oc1ccccc12", "outcome": "inactive"},
      {"molecule": "Nc1ccc([N+](=O)[O-])cc1", "outcome": "inactive"},
      {"molecule": "Nc1ccc(Oc2ccc(N)cc2)cc1", "outcome": "inactive"},
      {"molecule": "COC(=O)c1ccccc1N", "outcome": "inactive"},
      {"molecule": "c1ccc2c(c1)-c1cccc3cccc-2c13", "outcome": "inactive"},
      {"molecule": "O=P(OCCCl)(OCCCl)OCCCl", "outcome": "inactive"},
      {"molecule": "CC(C)(OOC(C)(C)c1ccccc1)c1ccccc1", "outcome": "inactive"},
      {"molecule": "CC(C)N(Cc1ccccc1)C(=O)C(C)(C)C", "outcome": "inactive"},
      {"molecule": "CS(=O)(=O)NC(=O)c1cc(Oc2ccc(C(F)(F)F)cc2Cl)ccc1[N+](=O)[O-]", "outcome": "inactive"},
      {"molecule": "[O-][Cl+]O", "outcome": "inactive"},
      {"molecule": "CCN(CC)CCO", "outcome": "inactive"},
      {"molecule": "O=C(Oc1ccc(Br)cc1)N1CCN2CCC1CC2", "outcome": "inactive"},
      {"molecule": "O=[N+]([O-])C(Br)(CO)CO", "outcome": "inactive"},
      {"molecule": "c1ccc(C2CO2)cc1", "note": "(stereo not drawn)", "outcome": "inactive"},
      {"molecule": "c1ccc(N=Nc2ccccc2)cc1", "outcome": "inactive"},
      {"molecule": "Oc1ccc2ccc3cccc4ccc1c2c34", "outcome": "inactive"},
      {"molecule": "CCC[CH2][Sn]([Cl])([CH2]CCC)[CH2]CCC", "AC50": "0.273 µM (active)"},
      {"molecule": "COP(=S)(OC)SCN1C(=O)c2ccccc2C1=O", "outcome": "inactive"},
      {"molecule": "[Cl-].[Cl-].[Hg+2]", "AC50": "26.5 µM (active)"},
      {"molecule": "CCN(CC)N=O", "outcome": "inactive"},
      {"molecule": "Nc1ccc(N=Nc2ccccc2)cc1", "outcome": "inactive"},
      {"molecule": "CCOC(=O)[C@]1(c2ccccc2)Oc2ccccc2[C@@H]1N", "outcome": "inactive"},
      {"molecule": "c1ccc(NNc2ccccc2)cc1", "outcome": "inactive"},
      {"molecule": "CCCCCOC(=O)c1ccccc1C(=O)OCCCCC", "outcome": "inactive"},
      {"molecule": "CCCCCCCCOC(=O)c1ccc(C(=O)OCCCCCCCC)c(C(=O)OCCCCCCCC)c1", "outcome": "inactive"},
      {"molecule": "O=[N+]([O-])c1ccc(Oc2ccc(Cl)cc2Cl)cc1", "outcome": "inactive"}
    ]}
  ]
}
